Drawing on PubChem BioAssay AID488890 (Southern Research Specialized Biocontainment Screening …, 2010), this text covers inhibition for 33 compounds.

Out of some 320,000 compounds screened, about 1,300 (0.41%) were called active. Inconclusive results (about 3%) are left out. The rule behind the calls is not given here. A selection follows. Potency and affinity values are given separately.

What is called inhibition is the drop in the measured response relative to a control, in per cent.

The nature of the assay: growth inhibition of non-replicating M. tuberculosis (AID 488890).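 Note: plate controls were DMSO cells for no effect and high antibiotic wells for full effect.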 The following applies: Mycobacterium tuberculosis non-replicating, at 25 µM, stronger effect = higher value.
In the case of `COC(=O)CSc1nnc(-c2ccccc2OC)o1`, the inhibition amounted to 77.4%. In the case of `Cn1nc([N+](=O)[O-])nc1Sc1nnc(-c2ccccc2)o1` it was 78%; in that of `CCCOc1ccc(N2CC(C(=O)NC(C)C)CC2=O)cc1` (stereo not drawn), -9.57%; in that of `CCC(=Nc1ccc2c(c1)CCC2)c1c(O)n(C)c(=O)n(C)c1=O`, 7.71%. Next, `CCC(=Nc1cccc(C(F)(F)F)c1)c1c(O)n(C)c(=O)n(C)c1=O`: -2.54%. With `COc1cccc(OC)c1C(=O)OCC(=O)N1CC(C)CC(C)C1` (stereo not drawn), the inhibition is -15.5%. Next, `Cc1nnc(C)n1/N=C/c1c(O)ccc2ccccc12`: 3.2%. In the case of `Cc1nc2ccccc2c(=O)n1/N=C/c1c(O)ccc2ccccc12` it was 40.6%; in that of `Fc1cccc(Nc2cc(-n3cccn3)ncn2)c1`, 21.4%; in that of `CN(Cc1cccs1)S(=O)(=O)c1ccc(Cl)cc1F`, 44.2%. On to `Cc1ccc(N=Cc2nc(-c3ccco3)oc2O)cc1`, for which the inhibition came out at 73.2%.

Regarding `Oc1oc(-c2ccco2)nc1C=Nc1ccccc1`, the inhibition is 17%.

For `CC(C)(O)C#Cc1ccc(CN2CCN(C3CCCCC3)C(CCO)C2)s1` (stereo not drawn), the inhibition worked out at 11.2%.

Regarding `CCN(CC)CCOC(=O)/C=C/c1ccccc1OC`, the inhibition is -10.5%. In the case of `COc1ccc(NC(=O)Nc2ccccc2F)c(C)c1` it was 20.6%. Next, `CCOc1cc(-c2sc(Nc3ccc(CC)cc3)n[n+]2-c2ccccc2)ccc1OC`: 63.8%; `COc1ccc(C)cc1Nc1n[n+](-c2ccccc2)c(-c2ccc(SC)cc2)s1`: 76.9%. In the case of `Oc1cc2c(cc1CN1CCN(c3ncccn3)CC1)OCO2` it was 8.73%; in that of `C=CCNc1oc(-c2cccs2)nc1C#N`, -2.7%; in that of `N#Cc1nc(-c2cccs2)oc1NCc1ccccc1`, 29.7%. `CC1CCCC(NS(=O)(=O)c2cc3c(cc2Cl)NC(=O)CO3)C1C` (stereo not drawn): the inhibition stood at 31.5%. On to `Cc1ccc(C2(C)NC(=O)N(CC(=O)N(C)CC(=O)Nc3cccc4ccccc34)C2=O)cc1` (stereo not drawn), for which the inhibition came to 7.1%.

`COc1ccc(C2=NCC(=S)Nc3ccc(Cl)cc32)cc1OC`: the inhibition was -21%. Next, `O=C1CN=C(c2ccccc2)c2cc(Cl)ccc2N1`: 5.86%; `O=C(CN1C(=O)C(=O)N(CCC2=CCCCC2)C1=O)Nc1ccc(F)cc1F`: 8.84%. In the case of `Cc1nc2ccccc2nc1OCC(=O)Nc1cc(C(F)(F)F)ccc1N1CCOCC1` it was 5.99%; in that of `CN(C)/C=C1/OC(=O)C(C#N)=C1c1ccc(Cl)cc1`, -0.58%; in that of `O=C1O/C(=C/c2ccccc2)c2ccccc21`, -7.13%.

With `COc1cc(/C=C/[N+](=O)[O-])ccc1OC(=O)c1cc2ccccc2oc1=O`, the inhibition is 37.8%.

As for `COc1ccc(N(CC(=O)Nc2ccccc2C)S(=O)(=O)c2c(C)[nH]c(=O)[nH]c2=O)cc1`, the inhibition came to 8.99%. Next, `CC(C)NC(=O)Cn1c(SCC(=O)c2ccc(F)cc2)nc2ccccc21`: 7.83%; `Cc1cc(C2=NNC(=NC3CC3)SC2)c(C)n1-c1c(C)n(C)n(-c2ccccc2)c1=O`: 4.63%. In the case of `CN=C1NN=C(c2cc(C)n(-c3ccc(Cl)cc3)c2C)CS1` it was 14.6%.
